Source: PubChem BioAssay (several laboratories)
ROMK primary: modulates human ROMK potassium channel activity. B-score at 10 µM. P48048. actives 2% (n = 130,000). AID 1918. Tet-inducible ROMK, thallium flux fluorescence; actives lie on both sides;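 active = signal ratio slope over the read window, or its plate-corrected B-score, at least 3 SD from the plate mean, either direction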;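 also: B-score of the F/F0 ratio slope over 7 to 12 s after thallium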
Target sequence (P48048 whole entry, looked up): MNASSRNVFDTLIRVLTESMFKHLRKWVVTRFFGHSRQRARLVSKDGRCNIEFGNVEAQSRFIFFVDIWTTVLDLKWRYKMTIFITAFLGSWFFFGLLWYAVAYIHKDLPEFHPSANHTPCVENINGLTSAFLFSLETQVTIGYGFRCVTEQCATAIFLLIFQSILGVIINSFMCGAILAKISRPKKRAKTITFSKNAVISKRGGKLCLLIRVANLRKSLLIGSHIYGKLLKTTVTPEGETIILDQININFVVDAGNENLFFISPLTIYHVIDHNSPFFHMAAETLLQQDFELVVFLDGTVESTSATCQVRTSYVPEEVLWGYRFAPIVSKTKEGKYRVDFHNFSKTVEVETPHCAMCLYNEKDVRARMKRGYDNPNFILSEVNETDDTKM
L major viab: Leishmania major promastigote growth inhibition. Leishmania major promastigotes, resazurin fluorescence viability. inhibition, % at 10 µM. actives 9% (n = 200,000). AID 1063; in the data active = inhibition above about 50%;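 also: promastigotes grown with compound for 44 hours at 28 °C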
HCT116 PTEN-null: growth suppressors of cells with PTEN tumor suppressor deletion | HCT116 PTEN-null viability, CellTiter-Glo, 60 h; hits give low values | viability, % at 10 µM | actives 1.2% (n = 140,000) | AID 827;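 active = viability at or below a set limit, 4 SD under the median of all tested compounds, cut at about 3.7% in these data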;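 also: PTEN knockout HCT116 line with beta catenin targeted HCT116 as companion control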
p97 inhibitor: human p97 ATPase inhibition; P55072; recombinant p97 ATPase, Kinase-Glo ATP luminescence, 3 h; inhibition, % at 8 µM; actives 0.42% (n = 220,000); AID 1481; in the data active = inhibition above about 15%
Insulin prom inh: TRM-6 insulin promoter activity inhibition. TRM-6 cells (human fetal islet line), insulin promoter-eGFP reporter, imaging; reporter expression induced with tamoxifen. inhibition, % at 2 µM. actives 0.9% (n = 130,000);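 active = inhibition above the mean plus 3 SD, with well images judged a real hit on visual review, cut at about 60% in these data, passing the limit was not always enough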
HCT116 bCat-KO: beta-catenin-lacking colon tumor cell growth suppression. HCT116 beta-catenin knockout viability, CellTiter-Glo, 60 h; hits give low values. viability, % at 10 µM. actives 1.5% (n = 140,000). AID 818;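 active = viability at or under a set limit, the compound median less 4 SD, cut at about 6% in these data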
Numbers stand for hits; 0 = inactive; - = no result shown. An excerpt weighted towards active compounds, which were near 10% of everything screened.

SMILES	ROMK primary	L major viab	HCT116 PTEN-null	p97 inhibitor	Insulin prom inh	HCT116 bCat-KO
Cc1nnc(N(C)C(=O)c2ccc3c(c2)OCO3)s1	0	0	-	0	-	-
CCOc1ccc2ccccc2c1C(=O)N1CCN(c2ccccc2)CC1	0	83	0	0	0	0
Cn1c(N)c(C(=O)COC(=O)COc2ccc3ccccc3c2)c(=O)n(C)c1=O	-	0	-	0	0	-
COc1cc(NS(=O)(=O)c2ccc(OC)c(C)c2C)c(OC)cc1Cl	-	99.7	0	0	0	0
Cc1cc(C(=O)COC(=O)CC2Sc3ccccc3NC2=O)c(C)n1-c1cccc(C(F)(F)F)c1 (stereo unspecified)	0	97	0	0	0	0
COc1cc2c3nnc(-c4ccc(F)cc4)c-3cn(Cc3ccccc3)c2cc1OC	-	0	1.6	0	-	1.1
CC1CCCN(C(=O)CCc2ccccc2)C1 (stereo unspecified)	0	0	0	0	0	0
O=C(COc1ccc(Br)cc1CNCCc1ccccc1)NCc1ccccc1	0	88	-	0	0	-
O=C(CN1C(=O)NC2(CCc3ccccc3C2)C1=O)Nc1ccc(F)cc1 (stereo unspecified)	-	0	0	0	-	0
COc1ccccc1N1CCN(C(=S)Nc2cccc(C)c2)CC1	0	0	-	0	0	-
Cc1ccc(Cn2c(CN3CCOCC3)nc3c2c(=O)n(C)c(=O)n3C)cc1	-	0	0	0	0	0
O=C(Cn1c(=O)oc2cc(S(=O)(=O)N3CCCC3)ccc21)Nc1cccc(C(F)(F)F)c1	0	100	0	0	-	0
O=C(NCc1ccco1)c1cccn2c(=O)c3cc4ccccc4cc3nc12	0	0	1.7	0	0	2.6
CCN(CC)c1ccc(/C=N/NC(=O)c2c(Cl)cnn2C)c(O)c1	-	99	0	0	0	0
CCN1CCN(C(=O)CN(C)S(=O)(=O)c2ccc(OC)c(C)c2)CC1	0	97.8	0	0	0	0
O=C(CCN1C(=O)/C(=C\c2ccccc2Cl)SC1=S)N1CCN(c2ccccc2)CC1	-	91	0	0	-	0
Cc1cc(=O)oc2cc(OCC(=O)OCC(=O)Nc3ccccc3F)ccc12	0	0	-	0	0	-
Cc1cccc(OCCC(=O)NCC(c2ccccc2)N(C)C)c1 (stereo unspecified)	0	0	0	0	-	0
CC(C)=C1SC(N2CCN(c3ccc(C)cc3)CC2)=NC1=O	-	0	0	0	0	0
O=C(CN1CCCCC1)Nc1ccc(S(=O)(=O)N2CCOCC2)cc1	0	96.8	0	0	0	0
N/C(=N\OC(=O)/C=C/c1ccc(Br)cc1)c1ccccn1	0	77	0	0	0	0
Cc1ccc(CS(=O)(=O)CCC(=O)N2CCOCC2)cc1	-	0	0	0	0	0
O=C(CN(c1ccc(F)cc1)S(=O)(=O)c1ccc2c(c1)OCCO2)Nc1ccccc1	0	80	0	0	0	0
O=C(CCn1cnc(-c2ccccc2)c1-c1ccccc1)N/N=C/c1ccccc1O	0	98	0	0	0	0
CN1C(=O)C2(c3ccccc31)c1c(oc3ccccc3c1=O)C(=O)N2CCCO (stereo unspecified)	-	-	-	0	-	-
SMILES	ROMK primary	L major viab	HCT116 PTEN-null	p97 inhibitor	Insulin prom inh	HCT116 bCat-KO
COc1ccc(N2CCN(c3nc(NC(C)(C)C)nc(N4CCCCC4)n3)CC2)cc1	0	97	0	0	0	0
CCOc1ccc(S(=O)(=O)n2cc(-c3ccc(F)cc3)c(N)n2)cc1	-	0	0	0	87	0
COc1ccccc1CNC(=O)C1CCC(CNc2c(N3CCC(C)CC3)c(=O)c2=O)CC1 (stereo unspecified)	0	-	-	0	-	-
CCOC(=O)/C(=N/Nc1ccccc1)Sc1nnc(CCc2ccccc2)n1-c1ccccc1	0	0	0	0	-	0
O=C(NCCN1CCOCC1)c1cnn2c(-c3ccccc3)cc(-c3ccccc3)nc12	-	99	0	0	0	0
O=C(Nc1ccc2c(c1)CCC2)c1cc(=O)[nH]c2ccccc12	-	-	-	0	-	-
Clc1ccc(OCCCCCN2CCCC2)c(Br)c1	-	98.0	0	0	0	0
COc1ccc(OC)c(-c2csc(N(Cc3ccco3)C(=O)c3cccs3)n2)c1	-	0	0	0	0	0
CN(C)c1ccc(NC(=O)Cn2ncn3c(cc4ccccc43)c2=O)cc1	0	57.9	0	0	-	0
O=C(O)CCC(=O)Nc1ccccc1C(=O)NCc1ccco1	0	0	0	0	0	0
CCCCn1c(N)c(S(=O)(=O)c2ccc(C)cc2)c2nc3ccccc3nc21	0	56	0	0	0	0
Cc1ccc(S(=O)(=O)NCCSc2nnnn2-c2cc(C)ccc2C)cc1	0	100	0	0	0	0
Cc1ccc(S(=O)(=O)N[C@@H](Cc2ccccc2)C(=O)CCl)cc1	-	0	0	0	0	0
Cc1cc(C)cc(N(CCC(=O)Nc2nnc(C)s2)S(=O)(=O)c2ccc(Cl)cc2)c1	-	93	0	0	0	0
CC(C)c1ccc(C(=O)NC(=S)Nc2ccc3[nH]c(=O)[nH]c3c2)cc1	-	-	-	0	-	-
CCOC(=O)c1c(C)oc2ccc(OC(=O)COc3c(F)c(F)c(F)c(F)c3F)cc12	0	0	0	0	0	0
CCCCOC(=O)C[N+](C)(C)CCOC1CC2CCC1(C)C2(C)C (stereo unspecified)	-	69	0	0	0	0
CCCN1C(=O)/C(=C\c2nc3ccccc3c(=O)[nH]2)c2ccccc21	0	100	-	0	-	-
CCCC/C(=N\NC(=O)c1ccc(Br)o1)c1ccccc1	0	89	0	0	0	0
CCCCCOC(=O)CSc1n[nH]c(=O)[nH]c1=O	0	0	0	0	0	0
N=C1SCC(=O)N1c1ncc(Cc2ccc(F)cc2)s1	0	0	-	0	0	-
Cc1cccc(-c2nc(NCCCN3CCOCC3)c3ccccc3n2)c1	0	100	0	0	0	0
Cc1nc(/N=C(\N)NC(=O)N2c3ccccc3Sc3ccccc32)nc2ccccc12	0	97	0	0	0	0
Cc1nnc(N/N=C/c2cc([N+](=O)[O-])c(N3CCC(C)CC3)cc2N2CCC(C)CC2)n1N	0	99.7	0	0	0	0
COc1cccc(CNC(=O)N[C@@H](C)C(=O)O)c1	-	-	-	0	-	-
O=C(O)CSCC(=O)Nc1ccc(-c2nc3ccccc3s2)cc1	-	-	-	0	-	-
CN1CCc2cc3c(c4c2[C@H]1[C@H](O)c1ccccc1-4)OCO3	0	96	0	0	0	0
